Consider 27 compounds from paper PMC5540273 (PLoS ONE, 2017).
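Note: KINOMEscan kinase panel screen.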

For one assay, the system named is FGFR1. The following applies: concentration: 1 μM,replicates: in singlicate; n = 1.
With `CN(C)CCOc1ccc(-c2cc(-c3c[nH]nc3-c3ccccn3)ccn2)cc1` [GW835314], the “%Inh” value is reported as 47%.

As for `CC(C)N1C(=O)Cc2cc(Nc3ncc(C(F)(F)F)c(NCc4cccc(S(C)(=O)=O)c4)n3)ccc21`, the “%Inh” value is on record as 38%. Same read-out and setting: the figure for `O=C(NCCNc1ccnc(NCc2ccc(F)cc2)n1)c1cc2ccccc2s1` [GSK1379944] is 6%; for `CCn1c(-c2nonc2N)nc2c(C#CC(C)(C)O)nc(OCCN)cc21.Cl.Cl` [GSK902056] it is 0%.

As for `Cc1occc1-c1nc(N)c(OC[C@@H](N)Cc2c[nH]c3ccccc23)cc1-c1cc2c(C)n[nH]c2cn1` [GSK1660450], the “%Inh” value turned out to be 49%. Take `Cl.Cl.NC[C@H](Cc1ccc(C(F)(F)F)cc1)NC(=O)c1cc(Br)c(-c2ccnc3[nH]ccc23)s1` [GSK1487252]: the “%Inh” value was determined as 14%. On the same count and under the same terms, the figure for `C[C@@H]1CCN(C(=O)CC#N)C[C@@H]1N(C)c1ncnc2[nH]ccc12` is 0%; for `Cc1n[nH]c2ccc(-c3cc(OC[C@@H](N)Cc4ccccc4)cnc3-c3ccoc3)cc12.O=C(O)C(F)(F)F.O=C(O)C(F)(F)F` [GSK507358] it is 0%. Consider `O=C(NCCCN1CCOC1=O)c1cnc(NCc2cc(Cl)ccc2Cl)nc1NC1CCCC1`, for which the “%Inh” value is reported as 10%. On to `Cl.Cl.Nc1nc(-c2ccc3c(N)n[nH]c3c2)cc(N2CCCC(NC(=O)c3ccccc3)C2)n1` (stereo not shown) [GSK2286775], for which the “%Inh” value is 0%.

On to `Cc1cc(C(=O)Nc2ccc(Oc3ccc4nc(NC(=O)C5CC5)cn4n3)cc2)nn1-c1ccccc1`, for which the “%Inh” value was found to be 21%. With `CN(C)CC(O)COc1ccc(Nc2nccc(-c3cnn4nc(N5CCOCC5)ccc34)n2)cc1` (stereo not shown) [GW767488], the “%Inh” value was determined as 2%.

`Cc1cc2cn[nH]c2cc1-c1cccc2c(N)c(C(N)=O)nnc12`: the “%Inh” value was found to be 35%.

Regarding `Nc1nc(Nc2ccccc2)cc(-c2ccc3c(N)n[nH]c3c2)n1` [GSK2225749], the “%Inh” value was found to be 17%. For the compound `Cl.Oc1cc(-c2nc(-c3ccccc3)[nH]c2-c2ccncc2)ccc1Cl` [SB-386023], the “%Inh” value came out at 6%. Same read-out and setting: the figure for `C[C@@H](Oc1cc(-c2cnn(C3CCNCC3)c2)cnc1N)c1c(Cl)ccc(F)c1Cl` is 22%.

Take `C=CC(=O)Nc1cc2c(Nc3ccc(F)c(Cl)c3)ncnc2cc1OCCCN1CCOCC1` [GW781483]: the “%Inh” value came to 0%. Still for that read-out and setting: the figure for `Cl.Cl.NC[C@H](CC1CCCCC1)NC(=O)c1cc(Br)c(-c2ccnc3[nH]ccc23)s1` [GSK1581427] is 35%; for `CC(C)Nc1cc(-c2ccc3c(N)n[nH]c3c2)nc(N)n1` [GSK2221681] it is 20%; for `CCN(CC)CCCCNc1ncc2cc(-c3c(Cl)cccc3Cl)c(NC(=O)NC(C)(C)C)nc2n1` it is 98.6%.

Turning to `Cc1ccc2c(-c3ccncc3)c(-c3ccc(F)cc3)nn2c1.Cl` [GW461484], the “%Inh” value came out at 14%. Same read-out and setting: the figure for `COc1ccc(C[C@@H](CN)NC(=O)c2cc(Br)c(-c3ccnc4[nH]ccc34)s2)cc1.Cl.Cl` [GSK1389063] is 95.8%.

For the compound `C[C@H]1Oc2cc(cnc2N)-c2c(nn(C)c2C#N)CN(C)C(=O)c2ccc(F)cc21`, the “%Inh” value is given as 12%. As to `CCN(CC)CCOc1ccc(Nc2ncc3cc(-c4c(Cl)cccc4Cl)c(=O)n(C)c3n2)cc1` [SB-601273], the “%Inh” value worked out at 99.9%.

In the case of `NC(=O)c1cc(-c2ccccc2)cc2c(C3CCNCC3)c[nH]c12` [GSK301362], the “%Inh” value was 32%.

A further assay deals with FGFR2. The following applies: concentration: 1 μM,replicates: in singlicate; n = 1.
Consider `CN(C)CCOc1ccc(-c2cc(-c3c[nH]nc3-c3ccccn3)ccn2)cc1` [GW835314], for which the “%Inh” value was found to be 17%. Same read-out and setting: the figure for `CC(C)N1C(=O)Cc2cc(Nc3ncc(C(F)(F)F)c(NCc4cccc(S(C)(=O)=O)c4)n3)ccc21` is 52%; for `O=C(NCCNc1ccnc(NCc2ccc(F)cc2)n1)c1cc2ccccc2s1` [GSK1379944] it is 10%; for `CCn1c(-c2nonc2N)nc2c(C#CC(C)(C)O)nc(OCCN)cc21.Cl.Cl` [GSK902056] it is 100%.

Regarding `Cc1occc1-c1nc(N)c(OC[C@@H](N)Cc2c[nH]c3ccccc23)cc1-c1cc2c(C)n[nH]c2cn1` [GSK1660450], the “%Inh” value was 4%.

For the compound `Cl.Cl.NC[C@H](Cc1ccc(C(F)(F)F)cc1)NC(=O)c1cc(Br)c(-c2ccnc3[nH]ccc23)s1` [GSK1487252], the “%Inh” value was 17%. Same read-out and setting: the figure for `C[C@@H]1CCN(C(=O)CC#N)C[C@@H]1N(C)c1ncnc2[nH]ccc12` is 0%; for `CNC(=O)c1ccccc1Sc1ccc2c(/C=C/c3ccccn3)n[nH]c2c1` it is 86%. Same read-out and setting: the figure for `Cc1n[nH]c2ccc(-c3cc(OC[C@@H](N)Cc4ccccc4)cnc3-c3ccoc3)cc12.O=C(O)C(F)(F)F.O=C(O)C(F)(F)F` [GSK507358] is 0%. Same read-out and setting: the figure for `O=C(NCCCN1CCOC1=O)c1cnc(NCc2cc(Cl)ccc2Cl)nc1NC1CCCC1` is 24%; for `Cl.Cl.Nc1nc(-c2ccc3c(N)n[nH]c3c2)cc(N2CCCC(NC(=O)c3ccccc3)C2)n1` (stereo not shown) [GSK2286775] it is 0%.

Consider `Cc1cc(C(=O)Nc2ccc(Oc3ccc4nc(NC(=O)C5CC5)cn4n3)cc2)nn1-c1ccccc1`, for which the “%Inh” value was 28%. On the same count and under the same terms, the figure for `CN(C)CC(O)COc1ccc(Nc2nccc(-c3cnn4nc(N5CCOCC5)ccc34)n2)cc1` (stereo not shown) [GW767488] is 6%.

With `Cc1cc2cn[nH]c2cc1-c1cccc2c(N)c(C(N)=O)nnc12`, the “%Inh” value was 0%. Regarding `Nc1nc(Nc2ccccc2)cc(-c2ccc3c(N)n[nH]c3c2)n1` [GSK2225749], the “%Inh” value is 10%. As to `Cl.Oc1cc(-c2nc(-c3ccccc3)[nH]c2-c2ccncc2)ccc1Cl` [SB-386023], the “%Inh” value came out at 2%. For the compound `C[C@@H](Oc1cc(-c2cnn(C3CCNCC3)c2)cnc1N)c1c(Cl)ccc(F)c1Cl`, the “%Inh” value is 0%. As for `C=CC(=O)Nc1cc2c(Nc3ccc(F)c(Cl)c3)ncnc2cc1OCCCN1CCOCC1` [GW781483], the “%Inh” value amounted to 0%. On to `Cl.Cl.NC[C@H](CC1CCCCC1)NC(=O)c1cc(Br)c(-c2ccnc3[nH]ccc23)s1` [GSK1581427], for which the “%Inh” value was found to be 18%. Same read-out and setting: the figure for `Cc1ccc(-n2nc(C(C)(C)C)cc2NC(=O)Nc2ccc(OCCN3CCOCC3)c3ccccc23)cc1` [GW839464] is 2%; for `CC(C)Nc1cc(-c2ccc3c(N)n[nH]c3c2)nc(N)n1` [GSK2221681] it is 0%. Same read-out and setting: the figure for `CCN(CC)CCCCNc1ncc2cc(-c3c(Cl)cccc3Cl)c(NC(=O)NC(C)(C)C)nc2n1` is 96.4%; for `Cc1ccc2c(-c3ccncc3)c(-c3ccc(F)cc3)nn2c1.Cl` [GW461484] it is 12%; for `COc1ccc(C[C@@H](CN)NC(=O)c2cc(Br)c(-c3ccnc4[nH]ccc34)s2)cc1.Cl.Cl` [GSK1389063] it is 83%. For the compound `C[C@H]1Oc2cc(cnc2N)-c2c(nn(C)c2C#N)CN(C)C(=O)c2ccc(F)cc21`, the “%Inh” value turned out to be 26%. On the same count and under the same terms, the figure for `CCN(CC)CCOc1ccc(Nc2ncc3cc(-c4c(Cl)cccc4Cl)c(=O)n(C)c3n2)cc1` [SB-601273] is 100%; for `NC(=O)c1cc(-c2ccccc2)cc2c(C3CCNCC3)c[nH]c12` [GSK301362] it is 19%.
